Screening data deposited in PubChem BioAssay by several laboratories.
MLLE-PAM2 inh = blocks PAM2 peptide binding to the PABP1 MLLE domain. P11940. GST-MLLE / FITC-PAM2 fluorescence polarization. inhibition, % at 20 µM. 360,000 compounds, 0.36% hits; in the data active = inhibition above about 35%, passing the limit was not always enough;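 note: plate controls were DMSO wells with GST-MLLE for no effect and wells lacking GST-MLLE protein for full effect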
PABP FP inh = blocks human PABP binding to poly(A) RNA. P11940. fluorescence polarization. calls only at 35 µM. 290,000 compounds, 1% hits;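 note: calls also rest on retests at 20 µM and on dose response follow-up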
eIF4H inh = inhibitors of RNA binding by human eIF4H. Q15056. eIF4H fluorescence polarization binding assay. inhibition, % at 35 µM. 290,000 compounds, 0.94% hits. AID 2012;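 note: calls also rest on retests at 20 µM and on dose response follow-up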
PHOSPHO1 block = blocks human PHOSPHO1 phosphatase activity | Q8TCT1 | recombinant PHOSPHO1, absorbance phosphatase assay | inhibition, % at 13.3 µM | 290,000 compounds, 1.1% hits | AID 1565; in the data active = inhibition above about 60%
ABCB6 inh MLPCN = human ABCB6 transporter inhibition | Q9NP58 | K562-ABCB6 porphyrin accumulation, flow cytometry, 1 h; active compounds read low | AID 602162 | 360,000 compounds, 0.19% hits | fluorescence ratio to DMSO, % at 10 µM;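 active = fluorescence ratio to DMSO below 75%, the collection mean minus 3 SD; inconclusive = too few cells collected in the well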;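 note: signal is porphyrin accumulated inside mitochondria; 100% equals median channel fluorescence of DMSO control wells; lower ratio means ABCB6 inhibition with less porphyrin fluorescence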
Target sequence (Q9NP58 whole entry, looked up): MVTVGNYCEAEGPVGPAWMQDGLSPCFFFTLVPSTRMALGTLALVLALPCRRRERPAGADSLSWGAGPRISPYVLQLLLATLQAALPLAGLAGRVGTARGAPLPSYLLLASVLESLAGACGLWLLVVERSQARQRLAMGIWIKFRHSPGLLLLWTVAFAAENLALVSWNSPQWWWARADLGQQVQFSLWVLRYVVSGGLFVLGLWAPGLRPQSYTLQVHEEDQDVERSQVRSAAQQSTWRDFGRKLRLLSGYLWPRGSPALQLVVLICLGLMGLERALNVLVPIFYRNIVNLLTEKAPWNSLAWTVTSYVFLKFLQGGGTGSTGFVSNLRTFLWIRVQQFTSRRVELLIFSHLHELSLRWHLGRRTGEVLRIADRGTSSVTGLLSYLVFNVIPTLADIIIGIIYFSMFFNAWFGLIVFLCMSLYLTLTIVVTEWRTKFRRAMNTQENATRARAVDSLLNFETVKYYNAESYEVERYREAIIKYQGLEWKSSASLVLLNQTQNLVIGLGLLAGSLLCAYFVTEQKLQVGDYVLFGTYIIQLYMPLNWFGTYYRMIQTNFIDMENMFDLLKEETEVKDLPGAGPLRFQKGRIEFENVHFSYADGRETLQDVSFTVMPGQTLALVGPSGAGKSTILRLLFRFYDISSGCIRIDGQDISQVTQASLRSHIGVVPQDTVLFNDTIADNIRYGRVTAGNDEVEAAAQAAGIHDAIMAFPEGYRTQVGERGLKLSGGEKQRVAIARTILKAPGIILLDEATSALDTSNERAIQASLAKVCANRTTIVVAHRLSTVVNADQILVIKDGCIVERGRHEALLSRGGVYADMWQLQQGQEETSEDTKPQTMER
AI-2 QS modul = modulators of Vibrio harveyi AI-2 quorum sensing system; Vibrio harveyi JMH597 AI-2 luminescence/OD600 ratio, 9 h; active compounds read low; strain lacks LuxN and CqsS sensors; 0 = neutral-control median; activity change, % at 7.5 µM; 300,000 compounds, 0.4% hits; AID 2094; in the data active = activity change below about -75%, passing the limit was not always enough; inconclusive = no clear call, values can overlap the other calls;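 note: luminescence divided by OD600 gain over 9 h not by final OD600 alone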
Starred values were filed as active, the others as inactive; i = inactive; ? = inconclusive; . = no result shown; + = active, no number. This is a sample that favours compounds with a hit; in the whole collection about 2.6% have one here. Unless noted, the rule behind the calls is not given here.

SMILES | MLLE-PAM2 inh | PABP FP inh | eIF4H inh | PHOSPHO1 block | ABCB6 inh MLPCN | AI-2 QS modul
CCc1nnc(NC(=O)CCC(=O)N2CCN(Cc3ccc(C)cc3C)CC2)s1 | -7 | . | . | 70* | 97 | 2
O=C1c2ccccc2C(=O)c2c1oc(C(F)(F)F)c2C(=O)c1ccccc1 | 8 | i | 11 | 106* | 120 | 10
CC1(C(=O)NS(=O)(=O)c2cccc(OC(F)F)c2)CCN1C(=O)CC(c1ccccc1)c1ccccc1 (stereo not given) | 14 | . | . | . | 114 | .
O=[N+]([O-])c1cc(/C=N\Nc2nccs2)ccc1O | . | + | 93* | 50 | . | 29
CC(C)C1OC2c3cccc4cccc(c34)C2N1c1ccccc1 (stereo not given) | 44* | i | 105 | -35 | 98 | 14
Cc1ccc(S(=O)(=O)NC(=O)NC2=NC(C)(C)N(c3ccc(Cl)c(Cl)c3)C(N)=N2)cc1 | 9 | . | . | . | 103 | .
CCOC(=O)N1CCC2(CC1)C(C#N)=C(N)Oc1c2c(C)nn1-c1cccc(Cl)c1 | 14 | + | 71* | 19 | 101 | 41
CC(C)NC(=O)c1cc(-c2ccc(Br)cc2)on1 | -18 | i | 3 | 3 | 105 | 7
CCOC(=O)C1=C(C)NC(C)=C(C(=O)OCC)C1c1cccs1 | 9 | i | -1 | -1 | 92 | -1
O=C(NNC(=O)C1CCN(S(=O)(=O)c2ccc(Cl)cc2)CC1)c1ccc(Cl)cc1 | -27 | i | 4 | -38 | 90 | 14
Cc1ccc(-n2nnc3c(=O)n(CC(=O)N4CCOCC4)cnc32)cc1 | -2 | i | -3 | -6 | 96 | 17
COc1ccc(CN2CCC(n3nccc3NC(=O)C3CCCC3)CC2)cc1 | 17 | i | -8 | 61* | 96 | 24
Cc1sccc1C1C(C#N)=C(N)SC(N)=C1C#N | . | i | 121 | -1 | . | 13
CC(C)C[C@H]1CN(CCCC[C@H]2CNC(=O)C(=O)N2CCC2CCCCC2)C(=O)C(=O)N1CC1CCCCC1 | . | . | . | . | 96 | .
Nc1ccc(Oc2ccc3nc(-c4ccccc4)c(-c4ccccc4)nc3c2)cc1 | . | i | -2 | 15 | 103 | 14
COc1ccccc1/C=C/C=N/n1c(-c2ccco2)n[nH]c1=S | -11 | i | 5 | 85* | 101 | 44
CC(C)Oc1ccc(C2C(C#N)=C(N)Oc3c2oc(CO)cc3=O)cc1 (stereo not given) | 3 | i | 43 | 9 | 95 | 1
C=CCn1c(-c2cccc(OC)c2)n[nH]c1=S | -20 | + | 2.5* | 11 | 97 | 26
COc1ccccc1OCC(=O)O | -3 | i | 6 | -1 | 105 | 19
CN(C(=O)COC(=O)c1cn(-c2ccccc2)nc1-c1ccccc1)C1CCS(=O)(=O)C1 (stereo not given) | 9 | ? | + | 20 | 101 | 17
CC(C)Oc1cc(F)ccc1-c1cc(C(=O)Nc2cccc(C(F)(F)F)c2)[nH]n1 | -13 | . | . | . | 96 | .
O=C(C/C=N\O)Nc1ccc(Oc2ccccc2)cc1 | 5 | i | -12 | 12 | 98 | -4
CSc1ccc(OC2(C)CCN(Cc3cc4ccccc4o3)C2)cc1 (stereo not given) | 7 | . | . | . | 98 | .
Nc1cccc2c1C(=O)N(c1ccccc1)C2=O | 48* | . | . | . | 98 | 11
OCCCNc1ncnc2c1ncn2[C@H]1CN(Cc2ccc(-c3ccccc3)cc2)C[C@@H](CO)O1 | -7 | . | . | . | 99 | .
SMILES | MLLE-PAM2 inh | PABP FP inh | eIF4H inh | PHOSPHO1 block | ABCB6 inh MLPCN | AI-2 QS modul
CC1(C(=O)NS(=O)(=O)C2CC2)CCCN(C(=O)c2ccccc2OC(F)(F)F)C1 (stereo not given) | -7 | . | . | . | 105 | .
CCOc1ccc(Cl)cc1-c1cc(C(=O)Nc2ccc(C(C)C)cc2)[nH]n1 | -5 | . | . | . | 102 | .
Cc1cccc(C)c1NC(=S)Nc1ccc(F)cc1 | 44* | i | -3 | -4 | 98 | 12
CCCc1nc2c(C)cc(Br)cn2c1Cc1cccc(F)c1 | -13 | . | . | . | 100 | .
N#CC1=C(N)NC(=S)C(C(N)=O)C1c1ccc([N+](=O)[O-])cc1 (stereo not given) | 39* | i | 8 | -5 | 95 | 46
COc1cccc(/C=N/n2c(=S)n(C)c3ccccc32)c1OC | -111 | i | -9 | 73* | 104 | 21
Cc1cccc(NC(=O)CSc2nnc(-c3ccco3)c(-c3ccco3)n2)c1 | 28 | + | 89 | 32 | 104 | .
CC(=O)Nc1cc(Br)ccc1O | -1 | i | 3 | 6 | 97 | 2
CC1(C(=O)NS(=O)(=O)c2ccccc2Cl)CCN1C(=O)CC1CCCC1 (stereo not given) | -2 | . | . | . | 99 | .
COc1ccc([N+](=O)[O-])c(S(=O)(=O)c2ccc(Cl)cc2)n1 | 35 | i | -2 | 20 | 110 | -145*
O=C(c1ccco1)[C@@H]1[C@@H]2C(=O)N(c3ccc(F)cc3)C(=O)[C@@H]2[C@H]2C=Cc3ccccc3N21 | -29 | i | 44 | 16 | 115 | .
COc1ccc2cc(C#N)c(NC(C)C)nc2c1 | 6 | i | -7 | 6 | 94 | 10
CCOC(=O)CSc1nnc(N)s1 | 7 | i | -7 | 90* | 99 | 14
Cc1ccc2c(c1C)NC(C(=O)O)C1CC=CC21 (stereo not given) | -1 | + | 94* | 62* | 112 | 25
CC(C)c1ccc(N2C(=O)CC(Sc3ncccn3)C2=O)cc1 (stereo not given) | 39* | i | -14 | 30 | 100 | 5
COc1ccccc1-c1cccc(-c2nc(C(=O)N3CCCCC3)cc3c2[C@@H](CCO)N(S(=O)C(C)(C)C)C3)c1 (stereo not given in full) | -4 | . | . | . | 100 | .
COC(=O)c1cnn(-c2cc(Oc3cccc(C)c3)ncn2)c1N | -2 | i | -8 | 11 | 97 | -88*
Oc1cnc2ccccc2c1CN1CCOCC1 | -5 | i | 0 | 6 | 102 | 11
COC(=O)[C@@]1(Cc2ccc(F)cc2)[C@@H]2[C@@H](CC(=O)[C@H]2CC(=O)C(=O)N(C)C)CN1C(=O)c1ccccc1 | -6 | + | 71* | -1 | 98 | .
CC1(C(=O)NS(=O)(=O)C2CC2)CCN(C(=O)c2ccccc2C(F)(F)F)C1 (stereo not given) | 10 | . | . | . | 84 | .
COc1ccc(NC(=S)Nc2ccc(F)cc2)cc1 | 7 | i | -7 | 3 | 99 | 16
N#Cc1nnn2c1nc(N)c1c(Cl)cccc12 | 5 | . | . | . | 96 | .
CCc1nc2c(OCC=C(C)C)cccn2c1N(C)C(=O)c1ccc(OC)cc1 | 2 | . | . | . | 95 | .
CCCCNC(=O)C1c2ccccc2OCC(=O)N1CCCN1CCOCC1 (stereo not given) | . | . | . | . | 98 | .
